Results taken from PubChem BioAssay (NCATS).
A number with no mark means an inactive call. Inconclusive results are not listed. Calls of active or inactive are those of the source. Unless noted, the call rests on the fitted dose curve; in most records, active means well fitted curve in either direction with a large enough effect (not every such curve was filed as active); inconclusive means small, poorly fitted or top-dose-only effect, or another doubt; inactive means flat fitted curve, though single readings scatter.

How the values were obtained:
[1] = target: Lysosomal acid glucosylceramidase (Homo sapiens) (UniProt P04062); test: Glucocerebrosidase-p2 (AID 348; in the data active means potency below about 10 µM; further: potency means the concentration at half of the fitted maximal effect); details: purified GBA, blue fluorogenic substrate, 40 min
Procedure, shortened: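 Compounds titrated from 0.6 nM upwards against 0.2 nM enzyme in pH 5.9 citric acid/KH2PO4, taurocholate, tween-20; blue fluorogenic substrate 80 uM, 40 min room temperature, stopped and read Ex 365/Em 440 for AC50.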

[2] = AP1 Signaling Pathway (AID 357); details: ME-180 AP-1-bla reporter, EGF-induced, beta-lactamase ratio, 5 h; at 7.69 µM (top of the series) unless noted;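 further: ME-180 reporter cells stimulated with EGF at its EC50 level; on the % scale 0 is the no-effect control and ±100 the full control effect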
Procedure, shortened: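 Read-out was the 460nm/530nm emission ratio (excitation 405nm) after CCF4 loading for 2.5 hours at room temperature. Cells carried an AP-1-driven beta-lactamase reporter, were stimulated with EC50 EGF plus compound for 5 hours, and AC50 values came from titrations.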

[3] = target: Cytochrome P450 1A2 (Homo sapiens) (UniProt P05177); test: p450-cyp1a2 (AID 410; calls by dose curve; further: potency means the concentration at half of the fitted maximal effect;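 on activity change, negative = inhibition: -100% = full effect of reference inhibitor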); details: recombinant CYP1A2, luciferin-ME demethylation, luminescence; series mostly up to 11.4 µM
Procedure, shortened: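 Human CYP1A2 (20nM) demethylated Luciferin-ME at its Km (100uM) in 100mM KPO4. After 10 min compound preincubation, NADPH regeneration ran the reaction 60 min at room temperature. Luciferin was read by luminescence, normalized to 57 uM furafylline.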

[4] = NFAT Signaling Pathway (AID 444); details: Jurkat NFAT-bla M1, carbachol, beta-lactamase ratio, 5 h; at 7.69 µM (top of the series) unless noted;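 further: carbachol stimulus at about its EC50 of 1 µM final; on the % scale 0 is the no-effect control and ±100 the full control effect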
Procedure, shortened: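 Jurkat cells carrying an NFAT-driven β-lactamase reporter and co-transfected muscarinic M1 receptor were treated with compound plus carbachol (1 uM final, an EC50 level) for 5 h at 37 °C. CCF4 loading followed for 1 h at RT; 460/530 nm ratio gave %activity.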

[5] = Stat Signaling Pathway (AID 446); details: ME-180 SIE beta-lactamase reporter, IL-6 stimulated, 5 h; at 7.69 µM (top of the series) unless noted;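 further: ME-180 cervical cancer cells given 40 pM IL-6 alongside compound; SIE-controlled beta-lactamase reporter measured as 460/530 nm FRET emission ratio; on the % scale 0 is the no-effect control and ±100 the full control effect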
Procedure, shortened: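 Reporter line: ME-180 cervical carcinoma, SIE-beta-lactamase. Treatment: compound with 40 pM IL-6, 5 hrs, 37 C, in low-serum OPTI-MEM with 10 mM HEPES pH 7.3. Detection: 460/530 nm fluorescence.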

[6] = target: Glucocorticoid receptor (Homo sapiens) (UniProt P04150); test: GR-GFP Redistribution (AID 450;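 active means compounds whose dose series gives a full or clear partial fitted curve of increased nuclear translocation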; further: potency means the concentration at half of the fitted maximal effect); details: U2OS GR-GFP nuclear translocation, laser cytometry, 2 h
[7] = target: Glucocorticoid receptor (Homo sapiens) (UniProt P04150); test: GR-EFC Redistribution (AID 451; calls by dose curve; further: potency means the concentration at half of the fitted maximal effect); details: CHO-K1 GR-EFC translocation, beta-gal luminescence, 2 h
Procedure, shortened: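 CHO-K1 cells stably expressing nuclear-localized β-gal enzyme acceptor and GR fused C-terminally to the enzyme donor fragment; ligand-driven nuclear translocation restores β-gal by complementation. Compounds titrated up to 46 uM final, 2 h at 37 °C; luminescence read.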

[8] = target: Mitogen-activated protein kinase 10 (Mus musculus) (UniProt Q61831); test: JNK3 AlphaScreen Assay (AID 530); details: JNK3 lysate, c-Jun phosphorylation; series mostly up to 11.4 µM;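 further: kinase came from lysate of stimulated human HepG2 cells; signal reports phosphorylation of biotinylated GST-cJun 1-79 at Ser73 with 10 µM ATP; on the % scale 0 is the no-effect control and ±100 the full control effect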
Procedure, shortened: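 JNK3 came from HepG2 lysates pre-activated with IL-1beta and TNF-alpha and phosphorylated biotinylated GST-cJun (1-79) at 10 uM ATP, pH 7.6, room temperature. Compounds were titrated. AlphaScreen signal used anti-phospho-cJun (Ser73) antibody.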

[9] = target: 3',5'-cyclic-AMP phosphodiesterase 4B (Homo sapiens) (UniProt Q07343); test: qHTS Assay for Inhibitors of PDE-IV (AID 607; active means well fitted activation curve with a large enough effect in the main read-out, with a control signal flat, not every such curve was filed as active; further: % of control where 0% means no effect); details: HEK293 ACTOne CNG channel cells, membrane potential fluorescence; series mostly up to 22.9 µM
Procedure, shortened: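 Cell-based read-out of cAMP via a modified cyclic nucleotide-gated channel and membrane potential dye (535/590 nm) in HEK293 cells expressing PDE4 endogenously. Compounds tested up to 22.9 uM final; 100 uM RO 20-1724 reference.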

[10] = target: Cytochrome P450 2C9 (Homo sapiens) (UniProt P11712); test: qHTS Assay for Inhibitors and Substrates of Cytochrome P450 2C9 (AID 883; active means well fitted inhibition curve with a large enough effect; further: nearly all actives have a fitted effect of over 60% in size; further: potency means the concentration at half of the fitted maximal effect); details: recombinant CYP2C9, luciferin-H luminescence, 60 min; series mostly up to 11.4 µM
Procedure, shortened: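 Human CYP2C9 (10nM) hydroxylated Luciferin-H (100uM, at its KM) to luciferin in 25mM KPO4. Compound was preincubated 10 min at 37C, then NADPH regeneration started a 60 min reaction at 37C. Luminescence was read after detection reagent, normalized to 57uM sulphaphenazole.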

Cytochrome P450 1A2 (Homo sapiens), sequence (P05177 whole entry, looked up): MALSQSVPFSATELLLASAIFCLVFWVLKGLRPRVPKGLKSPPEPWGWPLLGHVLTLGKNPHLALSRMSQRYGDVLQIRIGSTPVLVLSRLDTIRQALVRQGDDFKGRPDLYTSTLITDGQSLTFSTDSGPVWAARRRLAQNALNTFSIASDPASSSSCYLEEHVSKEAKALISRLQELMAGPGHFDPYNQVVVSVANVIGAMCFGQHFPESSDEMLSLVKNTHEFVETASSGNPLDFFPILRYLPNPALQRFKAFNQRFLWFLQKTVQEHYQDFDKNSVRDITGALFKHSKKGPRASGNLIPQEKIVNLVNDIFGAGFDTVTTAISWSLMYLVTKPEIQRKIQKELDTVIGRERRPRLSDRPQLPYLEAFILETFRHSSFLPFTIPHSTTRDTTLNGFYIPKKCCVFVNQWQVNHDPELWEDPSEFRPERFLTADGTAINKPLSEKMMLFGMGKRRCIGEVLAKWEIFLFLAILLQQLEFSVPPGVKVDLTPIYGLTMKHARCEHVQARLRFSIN
Glucocorticoid receptor (Homo sapiens), sequence (P04150 whole entry, looked up, the tested form may be a part): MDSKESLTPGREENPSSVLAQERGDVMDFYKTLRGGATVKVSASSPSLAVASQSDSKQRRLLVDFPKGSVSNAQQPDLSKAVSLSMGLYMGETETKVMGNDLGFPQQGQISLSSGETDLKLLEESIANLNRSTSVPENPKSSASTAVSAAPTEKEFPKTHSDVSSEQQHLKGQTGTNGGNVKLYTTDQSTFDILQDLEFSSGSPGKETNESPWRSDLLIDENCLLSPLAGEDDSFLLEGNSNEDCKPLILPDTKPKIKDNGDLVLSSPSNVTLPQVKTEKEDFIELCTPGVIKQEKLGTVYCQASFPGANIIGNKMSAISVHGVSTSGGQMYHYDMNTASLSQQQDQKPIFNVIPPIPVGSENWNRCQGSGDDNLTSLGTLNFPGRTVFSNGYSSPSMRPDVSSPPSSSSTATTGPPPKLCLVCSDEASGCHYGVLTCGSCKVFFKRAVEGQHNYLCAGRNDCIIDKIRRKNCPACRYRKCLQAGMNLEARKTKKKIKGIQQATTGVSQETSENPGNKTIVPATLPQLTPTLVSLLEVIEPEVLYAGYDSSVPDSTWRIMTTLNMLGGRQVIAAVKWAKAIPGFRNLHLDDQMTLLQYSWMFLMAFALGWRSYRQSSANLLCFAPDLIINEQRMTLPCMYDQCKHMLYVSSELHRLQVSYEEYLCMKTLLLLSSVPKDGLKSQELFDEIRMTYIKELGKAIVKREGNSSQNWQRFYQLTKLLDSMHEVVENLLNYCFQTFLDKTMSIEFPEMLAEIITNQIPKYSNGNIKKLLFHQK
Lysosomal acid glucosylceramidase (Homo sapiens), sequence (P04062 whole entry, looked up): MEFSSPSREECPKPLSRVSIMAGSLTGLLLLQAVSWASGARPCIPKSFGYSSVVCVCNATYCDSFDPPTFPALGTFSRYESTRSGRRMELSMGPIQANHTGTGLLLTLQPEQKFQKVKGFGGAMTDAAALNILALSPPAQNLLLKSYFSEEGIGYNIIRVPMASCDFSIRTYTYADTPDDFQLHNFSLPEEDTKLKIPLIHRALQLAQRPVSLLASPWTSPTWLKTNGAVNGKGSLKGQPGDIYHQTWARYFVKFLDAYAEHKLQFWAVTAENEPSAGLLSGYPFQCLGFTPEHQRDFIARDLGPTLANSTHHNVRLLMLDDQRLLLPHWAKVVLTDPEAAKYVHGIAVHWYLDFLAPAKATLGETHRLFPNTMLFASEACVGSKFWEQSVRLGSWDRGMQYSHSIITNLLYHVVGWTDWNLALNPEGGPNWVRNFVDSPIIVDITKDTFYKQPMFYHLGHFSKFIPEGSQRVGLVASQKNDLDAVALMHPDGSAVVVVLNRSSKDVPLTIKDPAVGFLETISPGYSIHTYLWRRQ
Cytochrome P450 2C9 (Homo sapiens), sequence (P11712 whole entry, looked up): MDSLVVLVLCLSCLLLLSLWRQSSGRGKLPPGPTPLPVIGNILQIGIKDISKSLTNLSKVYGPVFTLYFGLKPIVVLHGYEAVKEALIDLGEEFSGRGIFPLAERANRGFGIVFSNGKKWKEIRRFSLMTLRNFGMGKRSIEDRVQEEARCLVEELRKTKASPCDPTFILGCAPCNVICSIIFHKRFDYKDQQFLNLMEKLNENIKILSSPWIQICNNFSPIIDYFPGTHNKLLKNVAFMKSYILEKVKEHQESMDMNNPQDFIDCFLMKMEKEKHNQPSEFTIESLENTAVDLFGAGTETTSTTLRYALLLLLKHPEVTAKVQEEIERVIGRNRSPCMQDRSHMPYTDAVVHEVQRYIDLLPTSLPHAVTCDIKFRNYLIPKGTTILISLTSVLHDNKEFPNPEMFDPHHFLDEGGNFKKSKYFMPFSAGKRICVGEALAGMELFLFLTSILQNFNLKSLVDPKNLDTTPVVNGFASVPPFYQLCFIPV
3',5'-cyclic-AMP phosphodiesterase 4B (Homo sapiens), sequence (Q07343 whole entry, looked up): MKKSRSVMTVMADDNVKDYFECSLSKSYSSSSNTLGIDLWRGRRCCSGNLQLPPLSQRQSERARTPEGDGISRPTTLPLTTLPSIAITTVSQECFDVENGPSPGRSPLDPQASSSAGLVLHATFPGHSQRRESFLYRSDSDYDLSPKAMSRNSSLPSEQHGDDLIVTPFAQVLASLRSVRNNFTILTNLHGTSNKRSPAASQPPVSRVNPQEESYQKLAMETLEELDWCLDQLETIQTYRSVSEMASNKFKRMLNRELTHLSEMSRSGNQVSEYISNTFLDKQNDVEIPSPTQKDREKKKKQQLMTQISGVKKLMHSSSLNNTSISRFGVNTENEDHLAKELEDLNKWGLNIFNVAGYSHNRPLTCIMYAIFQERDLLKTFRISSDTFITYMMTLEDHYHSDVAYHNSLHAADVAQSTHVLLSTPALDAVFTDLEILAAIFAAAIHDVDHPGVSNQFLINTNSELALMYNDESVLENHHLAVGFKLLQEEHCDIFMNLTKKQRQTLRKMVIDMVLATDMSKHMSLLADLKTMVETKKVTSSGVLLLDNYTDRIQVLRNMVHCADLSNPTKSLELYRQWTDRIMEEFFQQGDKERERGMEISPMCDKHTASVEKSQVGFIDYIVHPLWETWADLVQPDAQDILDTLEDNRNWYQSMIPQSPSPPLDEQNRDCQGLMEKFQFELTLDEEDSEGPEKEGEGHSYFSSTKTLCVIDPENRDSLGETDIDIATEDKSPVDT

Structure (SMILES)	Potency [1] [µM]	activity change, negative = inhibition [2] [%]	Potency [3]	activity change, negative = inhibition [4] [%]	activity, negative = inhibition [5] [%]	Potency [6] [µM]	Potency [7] [µM]	Potency [8]	Potency [9]	activity change, negative = inhibition [3]	Potency [10]
N[C@H](C(=O)O)[C@@H](O)c1cnc[nH]1	> 11.4	6.1	inactive	-4.22	2.54	> 46	> 9.22	inactive	inactive		
NCC[C@H](N)C(=O)O	> 11.4	-2.63		8.74	-3.44	> 46	> 9.22	inactive	inactive	-8.9% [at 2.29 µM]	
O=C(O)[C@@H]1Cc2c([nH]c3ccccc23)[C@@H](CCCCO)N1	> 11.4	-12.4		3.55	-0.601	> 46	> 9.22	inactive	inactive	-9.6% [at 2.29 µM]	
COc1cccc2[nH]c(-c3ccccn3)nc12	> 11.4	-2.26	0.794 µM (active)	1.67	4.98	> 46	> 9.22	inactive	inactive		inactive
OCCSCc1ccccc1	> 11.4	2.72	inactive	3.48	4.23	> 46	> 9.22	inactive	inactive		
CC(CCC(=O)O)(c1cc(Br)c(O)c(Br)c1)c1cc(Br)c(O)c(Br)c1	> 11.4	17.5		3.8	0.505	> 46	> 9.22	inactive	inactive	-17.9% [at 2.29 µM]	3.16 µM (active)
CC(C)NCC[C@@H](O)c1cc2ccccc2o1	> 11.4	-15		-2.7	9.58	> 46	> 9.22	inactive	inactive	-2.1% [at 2.29 µM]	
NS(=O)(=O)c1cc(C(=O)O)c(O)c2ccccc12	> 11.4	15.8	inactive	12.4	10.7	> 46	> 9.22	inactive	inactive		
O=C(O)c1cccc(OCCO)c1	> 11.4	7.9	inactive	-28.1	13.6	> 46	> 9.22	inactive	inactive		
CC(C)C(=O)Cc1ccc2ccccc2n1	> 11.4	-4.8	3.16 µM (active)	12.2	3.27	> 46	> 9.22	inactive	inactive		
C[N+](C)(C)CCCSc1nc2ccccc2[nH]1	> 11.4	-2.62	inactive	-15.2	-0.948	> 46	> 9.22	inactive	inactive		
CC(=O)Nc1ccc(S(=O)(=O)N=S(C)C)cc1	> 11.4	4.76		3.98	-3.32	> 46	> 9.22	inactive	inactive	-15.9% [at 2.29 µM]	
N[C@@H](Cc1cccc([N+](=O)[O-])c1)C(=O)O	> 11.4	-0.119	inactive	0.16	0.761	> 46	> 9.22	inactive	inactive		
O=C(O)c1ccc(Cc2ccccc2C(=O)O)cc1	> 11.4	-5.89	inactive	5.4	-2.65	> 46	> 9.22	inactive	inactive		
O=C(O)c1[nH]c2c([N+](=O)[O-])cc([N+](=O)[O-])cc2c1C(=O)O	> 11.4	0.189	0.126 µM (active)	2.5	-6.73	> 46	> 9.22	inactive	inactive		3.16 µM (active)
NCCSC[C@H](N)C(=O)O	> 11.4	-5.07	inactive	6.39	6.75	> 46	> 9.22	inactive	inactive		inactive
